Reference: PubChem BioAssay
Where “and” joins values, the source holds several entries; their conditions need not be identical. Equal entries are not always repeated. Inconclusive results are not listed. Calls of active or inactive are those of the source. Unless noted, how the calls were made is not given here.

Experiments:
[1] = test system: Hepatitis C virus NS3 helicase; experiment: HCV NS3 helicase inhibitors, primary screen, biochemical, fluorescence polarization, LOPAC1280 library (AID 687035; in the data active means inhibition above about 37%); settings: Purified HCV NS3 helicase, Cy5-dT15 ssDNA binding fluorescence polarization; stronger effect = higher value; concentration not given here
[2] = Cy5 fluorescence quenching or enhancement artefacts, artefact control for HCV NS3 helicase inhibitor project, biochemical, LOPAC1280 (AID 687037); settings: Cy5-DNA-NS3h complex fluorescence interference counterscreen
[3] = phospholipid biosynthesis inhibitors in animal cells, primary screen, cell-based, LOPAC library, screen 4 (AID 1347384); settings: phospholipid biosynthesis inhibition screen, at 10 µM
[4] = viability rescue of complex I mutant cybrids, primary screen, cell-based, galactose medium, ATP luminescence (AID 1645843;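 active means z-score of at least 1.8 in each of two replicates, scored against plate mean and spread of sample wells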;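 further: positive z means more ATP and so rescue of galactose-driven cybrid death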); settings: complex I mutant cybrid cells, 72 h, stronger effect = higher value
[5] = growth inhibition of DIPG glioma cells, dose response, cell-based, SU-DIPG-XIII, MIPE5.0, CellTiter-Glo, qHTS (AID 1347064; cut-off not given, nearly all actives have AC50 up to about 23 µM;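 on AC50: cells exposed to compound for 48 hours before the viability read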); settings: SU-DIPG-XIII viability, CellTiter-Glo ATP luminescence
[6] = molecular target: NAD(+) hydrolase SARM1 (Homo sapiens) (UniProt Q6SZW1); experiment: SARM1 TIR NADase inhibitors, cell lysate, NAD-Glo luminescence (AID 1508614;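 active means compound whose remaining NAD level is above about 45 nM, limit read from the data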); settings: SAM-TIR HEK293T lysate NADase, at 1 µM, stronger effect = higher value
Chain of NAD(+) hydrolase SARM1 (Homo sapiens) (Q6SZW1 whole entry, looked up, the tested form may be a part): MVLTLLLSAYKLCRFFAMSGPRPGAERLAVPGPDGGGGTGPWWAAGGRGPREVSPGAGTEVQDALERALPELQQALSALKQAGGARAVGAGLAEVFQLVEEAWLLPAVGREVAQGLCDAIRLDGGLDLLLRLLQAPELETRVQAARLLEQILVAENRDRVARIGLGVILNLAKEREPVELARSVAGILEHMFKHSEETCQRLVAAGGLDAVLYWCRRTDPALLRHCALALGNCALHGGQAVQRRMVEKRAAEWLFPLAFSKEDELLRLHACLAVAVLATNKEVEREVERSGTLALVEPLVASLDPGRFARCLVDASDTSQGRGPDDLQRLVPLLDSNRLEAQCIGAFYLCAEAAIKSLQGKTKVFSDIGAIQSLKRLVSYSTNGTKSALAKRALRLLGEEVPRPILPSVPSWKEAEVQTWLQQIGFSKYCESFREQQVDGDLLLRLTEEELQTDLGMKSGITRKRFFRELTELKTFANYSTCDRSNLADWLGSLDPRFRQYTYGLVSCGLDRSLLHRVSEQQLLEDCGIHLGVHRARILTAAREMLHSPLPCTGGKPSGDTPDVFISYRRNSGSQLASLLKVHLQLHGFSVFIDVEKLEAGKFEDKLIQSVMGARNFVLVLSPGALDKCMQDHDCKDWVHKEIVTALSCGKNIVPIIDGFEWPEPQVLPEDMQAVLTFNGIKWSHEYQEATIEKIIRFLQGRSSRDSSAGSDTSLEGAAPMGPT

[7] = molecular target: Mitogen-activated protein kinase 7 (Homo sapiens) (UniProt Q13164); experiment: ERK5 transactivation activators in reporter cells, primary screen, cell-based, HTS (AID 1508626;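 active means luciferase signal above three times the same-plate solvent-only control wells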;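 further: luciferase driven by Gal4-ERK5 fusion binding five Gal4 sites before minimal TATA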); settings: HeLa Gal4-ERK5 transactivation, 18 h, at 5 µM, stronger effect = higher value
Chain of Mitogen-activated protein kinase 7 (Homo sapiens) (Q13164 whole entry, looked up, the tested form may be a part): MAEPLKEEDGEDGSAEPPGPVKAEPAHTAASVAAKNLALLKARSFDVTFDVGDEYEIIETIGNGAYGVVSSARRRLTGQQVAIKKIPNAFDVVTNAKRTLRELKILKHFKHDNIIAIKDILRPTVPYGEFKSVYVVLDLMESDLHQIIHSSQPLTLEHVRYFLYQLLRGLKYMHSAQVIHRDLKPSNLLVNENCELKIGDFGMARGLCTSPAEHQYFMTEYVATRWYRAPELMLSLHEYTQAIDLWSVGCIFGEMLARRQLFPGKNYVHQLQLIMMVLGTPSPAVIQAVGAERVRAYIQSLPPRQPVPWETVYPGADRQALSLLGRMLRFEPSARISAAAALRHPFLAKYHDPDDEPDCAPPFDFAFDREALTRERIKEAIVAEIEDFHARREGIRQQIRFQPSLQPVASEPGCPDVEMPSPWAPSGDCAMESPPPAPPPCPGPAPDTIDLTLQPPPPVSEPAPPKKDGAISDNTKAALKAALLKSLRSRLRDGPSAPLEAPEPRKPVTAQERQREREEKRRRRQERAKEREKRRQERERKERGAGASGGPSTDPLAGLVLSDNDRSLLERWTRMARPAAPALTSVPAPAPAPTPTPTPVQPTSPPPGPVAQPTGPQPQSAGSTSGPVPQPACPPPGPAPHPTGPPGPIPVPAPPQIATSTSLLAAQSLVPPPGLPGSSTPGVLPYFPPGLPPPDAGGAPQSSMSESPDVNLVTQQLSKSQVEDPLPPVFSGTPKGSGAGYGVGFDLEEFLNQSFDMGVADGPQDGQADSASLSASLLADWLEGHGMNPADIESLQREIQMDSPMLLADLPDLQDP

[8] = CRL2098 osteosarcoma cell growth inhibition, synergistic combos for chromothripsis tumors, BGB or cisplatin IC20 combos (AID 1671454; in the data active means inhibition above about 80%;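 further: cells exposed for 96 h before readout; 0% = vehicle DMSO and 100% = killing by high DMSO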); settings: CRL2098 osteosarcoma cells, drug combinations, stronger effect = higher value
[9] = HD-MB03 medulloblastoma cell growth inhibition, synergistic combos for chromothripsis tumors, BGB or cisplatin IC20 combos (AID 1671455; in the data active means inhibition above about 83%;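 further: 0% = vehicle DMSO and 100% = high DMSO as cytotoxic control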); settings: HD-MB03 medulloblastoma cells, stronger effect = higher value
[10] = UWB1.289 ovarian carcinoma cell growth inhibition, synergistic combos for chromothripsis tumors, BGB or cisplatin combos (AID 1671456; in the data active means inhibition above about 80%;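 further: cells exposed to compound for four days; 0% = vehicle DMSO and 100% = killing by high DMSO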); settings: UWB1.289 ovarian carcinoma cells, stronger effect = higher value
[11] = LFS_MB_2R medulloblastoma cell growth inhibition, synergistic combos for chromothripsis tumors, cisplatin combos (AID 1671457; in the data active means inhibition above about 80%;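 further: cells exposed to compound for four days before readout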); settings: LFS_MB_2R medulloblastoma cells, stronger effect = higher value
[12] = UWB1.289_BRCA1 ovarian cancer growth, cell-based, BGB or cisplatin combinations (AID 1671459; in the data active means inhibition above about 80%); settings: UWB1.289 BRCA1 ovarian carcinoma, drug combinations, stronger effect = higher value
[13] = human astrocyte viability loss, single and combined drugs, cytotoxicity control for chromothriptic childhood tumor combination screen, cell-based, BGB or cisplatin IC20 combos (AID 1671460; in the data active means inhibition above about 80%;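 further: cells exposed to compounds for 96 hours before viability readout; 0% = vehicle and 100% = killing control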); settings: Human astrocytes, drug combinations, stronger effect = higher value
[14] = inhibitors of Cryptococcus chitosan production, flow cytometry, Cibacron Brilliant Red staining (AID 1347148); settings: Cryptococcus neoformans chitosan, stronger effect = lower value; at 10 µM unless noted;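 further: compound exposure lasted three days at 37 degrees C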
[15] = circadian clock period modulators, cell-based, LOPAC library, luminescence reporter (AID 2774); settings: circadian reporter cells, at 7 µM, actives lie on both sides;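 further: values are relative to mean of DMSO wells on each plate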
[16] = kinase inhibitors against Plasmodium liver-stage infection, cell-based, known kinase inhibitor set, luminescence, hepatoma host viability (AID 624392); settings: Plasmodium liver stage in hepatoma cells, luciferase luminescence, concentration not given here; liver cell % of control: measured here: host liver cell viability; parasite % of control: stronger effect = lower value;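 further: infected cells incubated roughly two days before readout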
[17] = liver-stage malaria parasite growth inhibition, primary screen, cell-based, HepG2, luciferase luminescence, HepG2 viability (AID 624349; in the data active means parasite load remaining mostly below about 12%, no sharp cut-off; inactive means mostly above about 10%;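 further: 100% = mean of DMSO negative control wells on the same plate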); settings: P. berghei liver stage in HepG2, luciferase luminescence, concentration not given here; parasite load remaining: stronger effect = lower value; viability: measured here: HepG2 viability without parasites
[18] = hESC survival regulators, cell-based (AID 493140); settings: human embryonic stem cell survival screen; stronger effect = higher value;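 further: cells exposed to compounds for four days before counting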
[19] = measured here: combination with BGB at IC20, at 0.5 µM
[20] = measured here: combination with cisplatin at IC20, at 0.5 µM
[21] = measured here: combo with BGB at IC20, at 0.5 µM
[22] = measured here: combo with cisplatin at IC20, at 0.5 µM
[23] = measured here: inhibition with BGB combination, at 0.05 µM
[24] = measured here: inhibition with cisplatin combination, at 0.05 µM
[25] = measured here: combination with cisplatin, at 0.5 µM
[26] = measured here: combination with cisplatin, at 5 µM
[27] = BGB combination, concentration series, at 5 µM
[28] = cisplatin combination, concentration series, at 5 µM
[29] = measured here: combo with BGB IC20, at 0.5 µM
[30] = measured here: combo with cisplatin IC20, at 0.5 µM

NC(N)=Nc1nc(CSCCC(N)=NS(N)(=O)=O)cs1
inhibition [1]: -3% (inactive) | fluorescence ratio (interference) [2]: 1 (inactive) | outcome [3]: inactive | z-score [4]: 1.1 (inactive) and 1.27 (inactive)

N#CC1(c2cccc(C(=O)Nc3cc(Oc4ccc5nc(NC(=O)C6CC6)sc5n4)ccc3F)c2Cl)CC1
AC50 [5]: 0.742 µM (active)

CCCCCCCCCCCCCCCC(=O)OC[C@@H](NC(=O)C(Cl)Cl)[C@H](O)c1ccc([N+](=O)[O-])cc1
remaining NAD [6]: 10 nM (inactive) | luciferase signal [7]: 64 AU (inactive)

CC(O)C1C(=O)N2C(C(=O)O)=C(SC3CNC(C(=O)N(C)C)C3)C(C)C12 (centres undefined)
z-score [4]: 0.545 (inactive)

CC(C)OC(=O)[C@H](C)N[P@](=O)(OC[C@H]1O[C@@H](n2ccc(=O)[nH]c2=O)[C@](C)(F)[C@@H]1O)Oc1ccccc1
inhibition ([8]; at 0.5 µM): -13.4% (inactive) | inhibition [8, 19]: 11.7% | inhibition [8, 20]: -20.8% | inhibition ([9]; at 0.5 µM): -3.62% (inactive) | inhibition [9, 21]: -1.34% | inhibition [9, 22]: -5.16% | inhibition ([10]; at 0.5 µM): 0.46% (inactive) | inhibition [10, 23]: -14.4% | inhibition [10, 24]: -6.56% | inhibition ([11]; at 0.5 µM): -20% (inactive) | inhibition [11, 25]: -25% | inhibition [11, 26]: -21.1% | inhibition [12, 27]: 0.431% | inhibition ([12]; at 0.5 µM): -0.57% (inactive) | inhibition [12, 28]: 20% | inhibition ([13]; at 0.5 µM): 4.95% (inactive) | inhibition [13, 29]: 12% | inhibition [13, 30]: 8.21%

C[C@]12C=CC(=O)N[C@@H]1CC[C@@H]1[C@@H]2CC[C@]2(C)[C@@H](C(=O)Nc3cc(C(F)(F)F)ccc3C(F)(F)F)CC[C@@H]12
remaining NAD [6]: 10 nM (inactive)

Nc1nc2[nH]cc(CCc3ccc(C(=O)N[C@@H](CCC(=O)O)C(=O)O)cc3)c2c(=O)[nH]1
remaining NAD [6]: 10 nM (inactive)

C/C=C1\C2C=C(C)CC1(N)c1ccc(=O)[nH]c1C2 (centres undefined)
fold fluorescence [14]: 4.5 [at 206.3 µM] (inactive)

CC1(C)C(=O)N(CCN2CCC(C(=O)c3ccc(F)cc3)CC2)c2ccccc21
period change [15]: 0.085 h (inactive) | inhibition [1]: -1% (inactive) | fluorescence ratio (interference) [2]: 1 (inactive) | outcome [3]: inactive | z-score [4]: -1.21 (inactive)

CCOC(=O)N[C@@H]1CC[C@@H]2[C@@H](C1)C[C@H]1C(=O)O[C@H](C)[C@H]1[C@H]2/C=C/c1ccc(-c2cccc(F)c2)cn1
outcome [5]: inactive

CC(C)(Cc1ccc2ccccc2c1)NC[C@@H](O)COc1cccc(Cl)c1C#N
AC50 [5]: 8.33 µM (active)

COc1ccc(Cc2nccc3cc(OC)c(OC)cc23)cc1OC
outcome [5]: inactive | outcome [3]: inactive

O=C(O)C1(Cc2cccc(Nc3nccs3)n2)CCC(Oc2cccc(Cl)c2F)CC1 (centres undefined)
outcome [5]: inactive

COCCNCCCn1c(C(=O)CF)c(-c2ccc(C)cc2)c2c(N)ncnc21
parasite % of control [16]: 34.2% (inactive) and 108% (inactive) and 115% (inactive) | outcome [5]: inactive

C=C1c2cccc(O)c2C(O)=C2C(=O)[C@@]3(O)C(O)=C(C(N)=O)C(=O)[C@@H](N(C)C)[C@@H]3[C@@H](O)[C@H]12
outcome [5]: inactive

Cc1cnc(CNC(=O)c2c(=O)c3ccc(N4CCCN(C)CC4)nc3n3c2sc2ccccc23)cn1
outcome [5]: inactive | inhibition ([8]; at 0.5 µM): 31.8% (inactive) and -46.4% (inactive) | inhibition [8, 19]: 40.6% and -32.3% | inhibition [8, 20]: 37% and -70.3% | inhibition ([9]; at 0.5 µM): 51.2% (inactive) and 21.9% (inactive) | inhibition [9, 21]: 53.1% and 31.3% | inhibition [9, 22]: 36.7% and 11.5% | inhibition ([10]; at 0.5 µM): 39.7% (inactive) and 9.86% (inactive) | inhibition [10, 23]: -5.3% and -40% | inhibition [10, 24]: -10.5% and -7.68% | inhibition ([11]; at 0.5 µM): -14.9% (inactive) and -31.5% (inactive) | inhibition [11, 25]: -16.1% and -30.8% | inhibition [11, 26]: 108% and -28.8% | inhibition [12, 27]: 117% and 38.3% | inhibition ([12]; at 0.5 µM): 44.8% (inactive) and 2% (inactive) | inhibition [12, 28]: 122% and 71.6% | inhibition ([13]; at 0.5 µM): 45.8% (inactive) and 19.7% (inactive) | inhibition [13, 29]: 41.5% and 16.4% | inhibition [13, 30]: 31.2% and 2.96%

COc1cc(OC2CCN(C)CC2)ccc1Nc1ncc2c(n1)n(C1CCCC1)c(=O)n2C
AC50 [5]: 18.6 µM (active)

Cn1cc(-c2ccc3nnc(C(F)(F)c4ccc5ncccc5c4)n3n2)cn1
liver cell % of control [16]: 86.8% and 81.6% and 92.2% | parasite % of control [16]: 347% (inactive) and 352% (inactive) and 281% (inactive)

Cc1cc(C(C)Nc2ccccc2)c2nc(N3CCOCC3)cc(=O)n2c1 (centres undefined)
parasite load remaining [17]: 33.1% (inactive) | viability [17]: 62.4% | liver cell % of control [16]: 99% and 87.4% and 105% | parasite % of control [16]: 84.7% (inactive) and 70.8% (inactive) and 54.4% (inactive)

COc1cc(Oc2ccnc3cc(OC)c(OC)cc23)ccc1NC(=O)NC(C)c1nccs1 (centres undefined)
liver cell % of control [16]: 91.8% and 94.8% and 112% | parasite % of control [16]: 110% (inactive) and 137% (inactive) and 49.5% (inactive) | outcome [5]: inactive

COc1cc2ncnc(-n3nc(-c4ccccn4)nc3N)c2cc1OC
inhibition ([8]; at 0.5 µM): -78.1% (inactive) | inhibition [8, 19]: -51.1% | inhibition [8, 20]: -60.2% | inhibition ([9]; at 0.5 µM): -15.7% (inactive) | inhibition [9, 21]: -13.6% | inhibition [9, 22]: -21.1% | inhibition ([10]; at 0.5 µM): -16.4% (inactive) | inhibition [10, 23]: -29.1% | inhibition [10, 24]: -13.1% | inhibition ([11]; at 0.5 µM): -18.6% (inactive) | inhibition [11, 25]: -13.8% | inhibition [11, 26]: 1.78% | inhibition [12, 27]: 15% | inhibition ([12]; at 0.5 µM): -15.7% (inactive) | inhibition [12, 28]: 9.66% | inhibition ([13]; at 0.5 µM): 6.38% (inactive) | inhibition [13, 29]: 7.82% | inhibition [13, 30]: -1.55%

OCc1ccc(-c2nn(Cc3ccccc3)c3ccccc23)o1
period change [15]: -0.37 h (inactive) | inhibition [1]: 0% (inactive) | fluorescence ratio (interference) [2]: 1 (inactive) | fold fluorescence [14]: 11.2 [at 164.3 µM] (inactive) | outcome [3]: inactive | z-score [4]: -0.46 (inactive)

CN1CCN(c2cc(C(=O)Nc3ccc4c(c3)-c3c(c(C(N)=O)nn3-c3ccc(F)cc3)CC4)c(Cl)cn2)CC1
AC50 [5]: 14.8 µM (active)

CCC(=O)OCC(=O)[C@@]1(OC(=O)CC)[C@@H](C)C[C@H]2[C@@H]3CCC4=CC(=O)C=C[C@]4(C)[C@@]3(F)[C@@H](O)C[C@@]21C
remaining NAD [6]: 10 nM (inactive) | luciferase signal [7]: 156 AU (inactive)

CN(C)N=Nc1nc[nH]c1C(N)=O
survival [18]: 12.2 (inactive) | parasite load remaining [17]: 83.6% (inactive) and 67% (inactive) | viability [17]: 97.7% and 78.1% | outcome [5]: inactive

COc1ccc(COc2cc3oc(=O)c4cc(C(C)O)ccc4c3cc2OC)cc1 (centres undefined)
outcome [5]: inactive

CCn1c(-c2nonc2N)nc2c(C#CC(C)(C)O)ncc(OC[C@H]3CCCNC3)c21
AC50 [5]: 2.63 µM (active)
